Measured values: PubChem BioAssay (NCI)
About 83,000 compounds went through this panel and 20% of them were active in at least one assay; those are over-represented in the sample as a whole.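 Testing used 96-well plates and a 48-hour single-concentration exposure. Example: -40 means 40% of the starting cells died.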 A number with no mark means an inactive call. Activity calls are given as the source filed them. Rule for the calls: active = growth percent below 10; inactive = the rest.

These compounds were tested on MDA-MB-468 breast (assay: NCI-60 one-dose screen, 48 h (100 = growth as untreated, 0 = no growth, -100 = all killed)). Conditions: 10 µM unless noted.

Structure (SMILES) | growth
C=C(C)[C@@H]1CC[C@]2(C)[C@H](CC=C3[C@@H]4CC(C)(C)CC[C@]4(C(=O)NCC#CCN4CCN(C)CC4)CC[C@]32C)[C@@]1(C)CCC#N | 47.9%
COc1cc2cc(Oc3ccc(NC(=O)Nc4cc(C(F)(F)F)cc(C(F)(F)F)c4)cc3)c(C)nc2cc1OCCN(C)C | 100%
Cc1cc(C)cc(CCCCCCCCCCCCCCCCCC(=O)O)c1 | 106%
CC1CN=C(c2cccc(-c3ccc(-c4ccccc4)o3)c2)N1 (stereo not given) | -35.5% (active)
O=C(O)CNS(=O)(=O)c1ccc(Oc2ccc(S(=O)(=O)NCC(=O)O)cc2)cc1 | 107%
O=C(O)c1cn(C2CC2)c2cc(N3CCN(Cc4ccc5ccccc5c4O)CC3)c(F)cc2c1=O | 39.2%
C/C(Nc1ccc(Cl)c(Cl)c1)=C1\CCOC1=O | 70.5%
Nc1nc(Nc2ccc(OCc3cccc(F)c3)cc2)c2c(n1)[nH]c1ccc(O)cc12 | -17.2% (active)
CO[C@@]12C=C[C@@]34CCC(=O)N3c3ccccc3[C@@H](O1)C4C2 | 108%
CCOC(=O)CC1CSC(N/N=C/c2ccc(O)cc2)=N1 (stereo not given) | 108%
CCOCCOCCOCCOCCOCCOCCOCCOCCOCCO (tested in a mixture with another compound) | -13.5% (active)
CCc1ccc(Nc2cc(C)nc3nc(C)nn23)cc1 | -87.8% (active)
COc1ccc(/C(=N\N)C(=O)c2ccccc2)cc1 (tested in a mixture with another compound) | 89%
CCCNNC(=O)c1ccc(CNC(=O)/C=C/c2ccccc2)cc1 | 54.5% [2.5 µM]
O=C(/C=C\c1ccco1)/C=C/c1ccco1 | 102%
O=c1ccc2nc(C(F)(F)F)nn(-c3ccccc3)c-2c1 | -73.5% (active)
COc1ccc2c(c1)[nH]c(=O)c1c3cccc(F)c3cn21 | 51.8%
N#C/C(=C\c1ccc(-c2cccc(Cl)c2)o1)C(=O)Nc1ncc(Cc2ccc(Cl)cc2)s1 | 47%
FC(F)(F)c1cc(-c2nnc3n2N=C(N2CCCC2)CS3)cc(C(F)(F)F)c1 | 66.3%
C/C(Cc1ccccc1)=N\O | 106%

Structure (SMILES) | growth
CCN1C(=O)N(CC)C2Nn3c(s/c(=C4\C(=O)N(CCC(C)C)c5ccccc54)c3=O)=NC21 (stereo not given) | 11.6%
O=C(/C(Cl)=N/O)c1ccc(-c2ccccc2)cc1 | 104%
Cn1cc(-c2csc(-c3cn(CCOC(N)=O)c4ccccc34)n2)c2cccnc21 | 16.2%
O=C(Nc1ccc(S(=O)(=O)NC2CCCCCC2)cc1)C(c1ccccc1)S(=O)(=O)c1ccc(F)cc1 (stereo not given) | -14.5% (active)
S=C(Nc1ccc(Cl)cc1)c1ccccn1 | 98.9%
COc1ccc(-c2nc(/C=C3/C(=O)Nc4ccc(F)cc43)c3ccccn23)cc1 | 105%
COc1cc(C(=O)/C=C/c2cccnc2Nc2ccc(Cl)cc2)cc(OC)c1OC | -80.1% (active)
O=C(NN=C1CCCCC1)C(=O)NN=C1CCCCC1 | 113%
Cc1cn(-c2cccc(NC(=O)c3ccc(C)c(Nc4nccc(-c5cccnc5)n4)c3)c2)cn1 | -41.4% (active)
O=C1OCC2=C1C(c1cccc(Cl)c1)c1cc3c(cc1N2CCO)CCC3 (stereo not given) | -9.35% (active)
O=C(/C=C/c1cccc(Cl)c1)OCc1ccc2cc1OCC#C/C=C\C#CCO2 | 79.2%
Nc1c(C(=O)c2ccccc2)sc2nc(-c3cnccn3)cc(-c3cccs3)c12 | 111%
CCN1/C(=C/C=C/c2n(-c3ccccc3)c3ccc(-c4nc5ccccc5s4)cc3[n+]2CC)N(c2ccccc2)c2ccc(-c3nc4ccccc4s3)cc21 | 8.94% (active)
Cc1ccc(/C=C2\CN(C(=O)OC(C)(C)C)C/C(=C\c3ccc(C)cc3)C2=O)cc1 | 56.2%
CC(C)C[C@H](C(=O)N[C@@H](C)C(N)=O)N1CC=CCN(O)S1(=O)=O | 109% [5 µM]
O=C(CN1CCCCC1)Nc1ccc2oc(=O)ccc2c1 | 107%
CCOC(=O)C1=NNC(c2ccc(Cl)cc2)C1C(=O)N1C(=S)NC(=O)C1CC(C)C (stereo not given) | 102%
CCOC(=O)c1nc2c3ccccc3ccn2c1C(=O)OCC | 109%
O=C1CC(c2cccc(F)c2)c2c(n[nH]c2-c2ccc(Cl)cc2)N1 (stereo not given) | 68.4%
CC(=O)c1ccc(Nc2nc(NCCO)nc(Nc3ccc(Cl)cc3)n2)cc1 | 65.7%
